These results are taken from PubChem BioAssay (NCATS).

Several values for one entry are separate records, joined by “and”; a condition that tells them apart may be missing. Equal entries are not always repeated. Records with an inconclusive call do not appear. Activity calls are given as the source filed them. Unless noted, calls follow the shape of the dose curve; as a rule, active = well fitted curve in the direction sought with a large enough effect; inconclusive = small, poorly fitted or top-dose-only effect, or another doubt; inactive = no such curve, though single readings can be large; an effect the other way counts as inactive or inconclusive.

Assay [1] is described as follows: Primary qHTS for inhibitors of nuclear receptor binding SET domain protein 2 (NSD2) in an RCH-ACV wild type WT cells (2C) (AID 1645877; also: nearly all actives have a fitted effect of over 70% in size; also: potency is read from the fitted curve at half-maximal effect). (In general: qHTS replaces the single test concentration by a dilution series.)
The target in assay [2] is Catechol O-methyltransferase (Homo sapiens) (UniProt P21964). As to the kind of experiment: Confirmatory Screen for Target Class Profiling of Small Molecule Inhibitors of Methyltransferases (AID 1745852; calls by dose curve; also: potency is read from the fitted curve at half-maximal effect; as to activity change, negative = inhibition: % is scaled to controls: 0 for no effect and ±100 for the full control effect). The following applies: MTase-Glo luminescence, SAH detection, recombinant enzyme; measured here: COMT max response; stronger effect = lower value.
For assay [3], the target named is Guanidinoacetate N-methyltransferase (Homo sapiens) (UniProt Q14353). Described as above. Conditions: activity change, negative = inhibition: at 57.3 µM (top of the series) unless noted.
Assay [4] deals with Nicotinamide N-methyltransferase (Homo sapiens) (UniProt P40261). Described as above. Conditions: MTase-Glo luminescence, SAH detection, recombinant enzyme; measured here: NNMT max response; stronger effect = lower value.
Assay [5] has as its target Phenylethanolamine N-methyltransferase (Homo sapiens) (UniProt P11086). Described as above. Conditions: MTase-Glo luminescence, SAH detection, recombinant enzyme; measured here: PNMT max response; stronger effect = lower value.
Assay [6] concerns the target Glutathione peroxidase 1 (Homo sapiens) (UniProt P07203). Kind of assay: Primary qHTS Assay for Inhibitors of Recombinant Selenoprotein Glutathione Peroxidase 1 (GPX1) (AID 1845191). Also: nearly all actives have a fitted effect of over 65% in size. In a few lines:
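NADPH consumption tracked by fluorescence at 340/450 nm between t=0 and t=15 min, room temperature. Final mix: 10 nM GPX1, 100 nM glutathione reductase, 1 mM GSH, 0.5 mM NADPH, 0.5 mM cumene hydroperoxide, 0.01% BSA; 30 min compound–enzyme preincubation.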

Assay [7] addresses Luciferin 4-monooxygenase (Photinus pyralis) (UniProt P08659). As to the kind of experiment: Primary firefly luciferase (FLuc) qHTS assay for identification of artifact compounds. (AID 1845220). Also: nearly all actives have a fitted effect of over 60% in size.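 As to activity change, negative = inhibition: plate controls were DMSO vehicle for no effect and no enzyme for full effect.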 Summed up: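 Compounds sat 15 min at room temperature with 10 uM luciferin and 10 uM ATP (pH 7.6 Tris acetate). Firefly luciferase (10 nM final) was then added, and luminescence was read 5 min later. Data normalized to no-enzyme and DMSO controls were Hill-fitted.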

The subject of assay [8] is Nanoluciferase (engineered Oplophorus gracilirostris luciferase). Kind of assay: Primary Nanoluciferase (NLuc) qHTS assay for identification of artifact compounds. (AID 1845222).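 Also: 0% = DMSO and -100% = no enzyme.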 Summed up: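 Luminescence from secreted NLuc (filtered, 1:55-diluted S16 cell medium) read 5 min after Nano-Glo substrate; compounds preincubated 15 min, RT. Hill fits of inhibition normalized to DMSO and no-enzyme.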

The nature of assay [9]: Primary redox qHTS assay for identification of artifact compounds. (AID 1845223).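 Also: 0% = DMSO and 100% = reference compound.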 Summed up:
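Redox-cycling detection via DTT (250 uM final) oxidation coupled to Amplex Red (25 uM)/HRP (250 mU/mL) in HBSS. 15 min preincubation plus 30 min after DTT, room temperature. Ex/Em 525/598 nm; 4-parameter Hill fit against DMSO and 10 uM DA3003.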

In assay [10] the target is Phospholipid hydroperoxide glutathione peroxidase GPX4 (Homo sapiens) (UniProt P36969). As to the kind of experiment: Primary qHTS Assay for Inhibitors of Recombinant Selenoprotein Glutathione Peroxidase 4 (GPX4) (AID 1845192). Also: nearly all actives have a fitted effect of over 65% in size. As to activity change, negative = inhibition: % is scaled to controls: 0 for no effect and ±100 for the full control effect. In a few lines: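 NADPH consumption followed by fluorescence at 340/450 nm, t=0 and after 15 min at room temperature. Reaction started with cumene hydroperoxide (0.5 mM final) after 30 min compound–GPX4 preincubation; final 200 nM GPX4, 100 nM GR, 1 mM GSH, 0.5 mM NADPH.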

Assay [11] in a line: Primary fluorescence-based thiol-reactive (MSTI) qHTS assay for identification of artifact compounds. (AID 1845221). Also: nearly all actives have a fitted effect of over 65% in size. Also: potency is read from the fitted curve at half-maximal effect. Summed up: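 One-hour, room-temperature, dark incubation of compound with 4 uM MSTI in PBS (pH 7.4, 2% DMSO) precedes a fluorescence read at 525 nm excitation, 598 nm emission; Hill-equation fitting yields concentration-response values.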
A short description of assay [12]: NCATS anti-infectives library activity on HEK293 viability as a counter-qHTS vs the C. elegans viability qHTS (AID 1745854).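 Also: HEK293 cells exposed to compounds for 24 hr before the viability read; % is scaled to controls: 0 for no effect and ±100 for the full control effect.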 In a few lines: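 Counter-screen for cytotoxicity: HEK293, 24 hr, 37C, compounds up to 41.7 uM final (a dilution series, 1:5). Readout CellTiter-Glo luminescence, 10 min RT. Digitonin control, 83.3 uM final.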

Phenylethanolamine N-methyltransferase (Homo sapiens), sequence (P11086 whole entry, looked up): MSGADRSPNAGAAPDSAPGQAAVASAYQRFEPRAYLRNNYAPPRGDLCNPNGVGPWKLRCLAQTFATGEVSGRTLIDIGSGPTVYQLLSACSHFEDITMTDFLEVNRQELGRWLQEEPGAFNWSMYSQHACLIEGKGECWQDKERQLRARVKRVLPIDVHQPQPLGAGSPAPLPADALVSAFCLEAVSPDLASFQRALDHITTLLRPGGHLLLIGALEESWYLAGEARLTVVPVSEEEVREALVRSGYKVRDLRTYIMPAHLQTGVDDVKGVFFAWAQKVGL
Catechol O-methyltransferase (Homo sapiens), sequence (P21964 whole entry, looked up): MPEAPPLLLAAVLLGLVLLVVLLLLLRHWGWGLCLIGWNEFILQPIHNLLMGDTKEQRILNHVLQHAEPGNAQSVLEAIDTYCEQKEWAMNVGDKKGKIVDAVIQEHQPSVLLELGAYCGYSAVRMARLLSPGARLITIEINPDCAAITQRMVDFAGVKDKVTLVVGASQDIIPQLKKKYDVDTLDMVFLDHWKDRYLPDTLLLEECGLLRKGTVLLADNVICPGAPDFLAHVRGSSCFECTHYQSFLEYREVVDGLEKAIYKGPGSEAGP
Nicotinamide N-methyltransferase (Homo sapiens), sequence (P40261 whole entry, looked up): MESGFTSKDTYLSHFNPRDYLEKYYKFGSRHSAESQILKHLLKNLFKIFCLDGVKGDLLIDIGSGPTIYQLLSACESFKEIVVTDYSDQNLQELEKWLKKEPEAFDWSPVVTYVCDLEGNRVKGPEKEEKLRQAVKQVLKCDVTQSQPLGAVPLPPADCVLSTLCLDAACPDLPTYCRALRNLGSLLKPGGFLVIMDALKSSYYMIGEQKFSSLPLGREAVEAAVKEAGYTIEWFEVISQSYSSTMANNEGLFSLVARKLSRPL
Glutathione peroxidase 1 (Homo sapiens), sequence (P07203 whole entry, looked up): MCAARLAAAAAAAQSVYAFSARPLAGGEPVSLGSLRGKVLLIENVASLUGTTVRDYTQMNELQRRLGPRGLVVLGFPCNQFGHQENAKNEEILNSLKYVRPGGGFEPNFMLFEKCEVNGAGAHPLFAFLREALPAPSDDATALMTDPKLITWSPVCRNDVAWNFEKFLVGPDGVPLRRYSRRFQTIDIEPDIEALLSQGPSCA
Phospholipid hydroperoxide glutathione peroxidase GPX4 (Homo sapiens), sequence (P36969 whole entry, looked up): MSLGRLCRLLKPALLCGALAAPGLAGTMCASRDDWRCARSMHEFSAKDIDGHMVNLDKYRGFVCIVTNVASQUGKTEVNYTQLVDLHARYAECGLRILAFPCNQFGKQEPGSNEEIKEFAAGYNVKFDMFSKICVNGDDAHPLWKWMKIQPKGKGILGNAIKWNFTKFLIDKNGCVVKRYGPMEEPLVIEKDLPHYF

`C=C1C(=O)O[C@@H]2/C=C(\C)C(=O)/C=C/[C@](C)(O)C[C@@H](OC(=O)C(C)C)[C@@H]12`: in assay [1], the Potency is 0.284 µM (active). The activity in assay [2] was -80.2%; in [4], -1.46%; in assay [5], -0.934%. In assay [3], the activity change, negative = inhibition was -3.22%. Besides, the Potency result in assay [6], in assay [7], in [8] and in [9] was “inactive” throughout.

On to `NC(=O)c1cnc(NCCc2ccc(O)c(Cl)c2)nc1NCc1ccccc1`, for which the figures for the Potency in [1] and in assay [3] were 1.15 µM (active) and 27.1 µM (active), respectively. Moreover, the activity in assay [2] is -29%; in [4], -78.6%; in [5] it was -25.9%. Also, the Potency result in assay [6], in assay [10], in [7], in [11], in [8] and in assay [9] was “inactive” in each case.

As to `COC(=O)C1=CO[C@@H](O[C@@H]2O[C@H](CO[C@@H]3O[C@H](COC(=O)/C=C/c4cc(OC)c(O)c(OC)c4)[C@@H](O)[C@H](O)[C@H]3O)[C@@H](O)[C@H](O)[C@H]2O)[C@@H]2C(CO)=CC[C@H]12`, the Potency result in assay [1], in assay [6], in [10], in [7], in [8] and in [9] was “inactive” each time. The activity in assay [2] was -63.8%; in [4], -1.52%; in [5], -1.68%. For the same compound, in assay [3], the activity change, negative = inhibition is -1.94% [at 19.1 µM]. Besides, the Potency in assay [11] is 7.93 µM (active).

For `NCCCNc1ccc(Nc2nccc(Nc3cc(C4CC4)[nH]n3)n2)cc1`, the Potency in [1] is 0.515 µM (active); in [3], 27.1 µM (active). In addition, the values for the activity in assay [2], in [4] and in assay [5] were -13.5%, -57.6% and -35.6%, respectively. The Potency entry in [6], in assay [10], in assay [7], in [8] and in assay [9] was “inactive” in each case.

Consider `CC1(C)CC[C@]2(C(=O)O[C@@H]3O[C@H](CO)[C@@H](O)[C@H](O)[C@H]3O)CC[C@]3(C)C(=CCC4[C@@]5(C)C[C@@H](O)[C@H](O)C(C)(C)C5CC[C@]43C)C2[C@@H]1O` (stereo partly specified), for which the Potency result in assay [1], in assay [6], in assay [10], in assay [7], in [8] and in [9] was “inactive” in each case. The activity in assay [2] was -85.2%; in assay [4] it was -0.101%; in assay [5], -0.0843%. In [3], the activity change, negative = inhibition was -2.23% [at 19.1 µM].

As for `CC(O)(CC(=O)O)CC(=O)OCc1ccc(O[C@@H]2O[C@H](CO)[C@@H](O)[C@H](O)[C@H]2O)cc1` (stereo partly specified), the Potency entry in assay [1], in [6], in [10], in assay [7], in assay [8] and in [9] was “inactive” in each case. Further, the activity in [2] was -58.1%; in assay [4] it was 1.65%; in [5] it was 1.08%. For the same compound, the activity change, negative = inhibition in assay [3] turned out to be 2.07% [at 29.8 µM].

Consider `CC(=O)OC/C=C(\C)C(CC1C(C)=C(OC(C)=O)C(=O)C2C(C)(C)C(O)CCC12C)OC(C)=O` (stereo unspecified), for which the Potency entry in assay [1], in assay [6], in assay [10], in assay [7] and in [8] was “inactive” each time. In addition, the values for the activity in assay [2], in [4] and in assay [5] were -67.8%, -5.45% and -0.876%, respectively. Also, the activity change, negative = inhibition in [3] is -2.29% [at 29.8 µM].

In the case of `CC(C)[C@@](C)(O)[C@@H]1CN(c2nc(-c3[nH]nc4ncccc34)c(F)cc2Cl)CCN1`, the Potency was 4.59 µM (active) in assay [1] and 27.1 µM (active) in [3]. The activity in assay [2] is -69%; in [4] it was -56.9%; in assay [5], -65.1%. For the same compound, the Potency entry in assay [6], in assay [10], in [7], in [8] and in [9] was “inactive” throughout.

On to `Cc1ccc([N+](=O)[O-])cc1S(=O)(=O)N(C)/N=C/c1cnc2ccc(Br)cn12`, for which the Potency in assay [1] was 20.6 nM (active) and 74.2 nM (active); in assay [3], 30.4 µM (active). Moreover, the activity was -16.2% in assay [2], -33.8% in assay [4] and -16.6% in assay [5]. Also, the Potency entry in assay [6], in assay [10], in [7], in assay [8] and in [9] was “inactive” in each case.

As to `Cc1cc(=O)oc2c(C=O)c(O)ccc12`, the figures for the Potency in assay [1] and in assay [3] were 16.3 µM (active) and 17.1 µM (active), respectively. Besides, the values for the activity in assay [2], in assay [4] and in [5] were -6.39%, -24% and -37.6%, respectively. Moreover, the Potency entry in [7], in [8] and in assay [9] was “inactive” throughout.

Consider `CC(C)c1cc(C(=O)N2CC[C@@H](NC(=O)C3CC3)C2)n[nH]1`, for which the Potency entry in assay [1], in assay [12], in assay [6], in assay [10], in assay [7] and in [11] was “inactive” throughout. The Potency entry in [8] and in assay [9] was “inactive” throughout.
